# In PubChem BioAssay AID488969 (Vanderbilt High Throughput Screening Facility, 2010):
# The full ranking holds about 110,000 compounds; the median of “z-score” is about -0.1, and the highest 2% start at about 2. Shown is part of a subset that was picked to be rich in the highest values. Active and inactive are the calls of the source.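 Rule for the calls: active = z-score in the third read window above 3 or below -3; inactive = the rest.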
# Biological target: Metabotropic glutamate receptor 8 (Rattus norvegicus) (UniProt P70579)
# Experiment: rat mGluR8 modulators via GIRK flux, primary screen, cell-based, thallium flux, HTS (AID 488969)
# Conditions: HEK293 rat mGluR8, GIRK (G protein-gated inwardly rectifying potassium channel) thallium flux, FluoZin2; at 10 µM; stronger effect = higher value; submaximal glutamate (EC20) added with thallium
# Chain of Metabotropic glutamate receptor 8 (Rattus norvegicus) (P70579 whole entry, looked up): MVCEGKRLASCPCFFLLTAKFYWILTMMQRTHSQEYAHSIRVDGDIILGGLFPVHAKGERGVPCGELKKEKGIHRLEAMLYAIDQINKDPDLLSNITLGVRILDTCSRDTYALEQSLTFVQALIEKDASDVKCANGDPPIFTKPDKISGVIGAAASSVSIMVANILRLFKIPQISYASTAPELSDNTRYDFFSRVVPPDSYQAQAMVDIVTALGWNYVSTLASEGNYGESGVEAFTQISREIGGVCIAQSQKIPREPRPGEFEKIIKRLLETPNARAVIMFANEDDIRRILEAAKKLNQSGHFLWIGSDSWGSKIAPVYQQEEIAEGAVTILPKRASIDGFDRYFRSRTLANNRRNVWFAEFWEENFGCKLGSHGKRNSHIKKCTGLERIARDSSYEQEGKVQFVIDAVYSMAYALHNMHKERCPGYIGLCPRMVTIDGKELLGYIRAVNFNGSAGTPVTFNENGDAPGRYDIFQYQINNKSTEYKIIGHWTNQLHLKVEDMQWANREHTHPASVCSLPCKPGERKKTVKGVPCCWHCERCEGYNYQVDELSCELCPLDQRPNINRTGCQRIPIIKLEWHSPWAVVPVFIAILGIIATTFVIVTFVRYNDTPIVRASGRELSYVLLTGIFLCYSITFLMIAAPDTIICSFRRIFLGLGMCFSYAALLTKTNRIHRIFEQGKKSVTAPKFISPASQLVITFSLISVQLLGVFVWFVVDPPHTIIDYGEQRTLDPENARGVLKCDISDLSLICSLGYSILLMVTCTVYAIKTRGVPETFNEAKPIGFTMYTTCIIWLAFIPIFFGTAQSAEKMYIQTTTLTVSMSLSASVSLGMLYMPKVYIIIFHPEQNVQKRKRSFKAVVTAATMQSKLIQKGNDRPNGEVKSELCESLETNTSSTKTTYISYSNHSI
row,Structure (SMILES),z-score
1,c1ccc(CNn2c(N3CCOCC3)nc3ccccc32)cc1,0.241
2,Cc1cc(SC(C)C(=O)NCC(=O)Nc2ccc(F)c(F)c2F)nc2ccccc12 (configuration not stated),-0.101
3,C=CCn1c(COc2ccc(Cl)cc2)nnc1SCC(=O)N/N=C/c1cccc(O)c1,-0.279
4,Cc1ccccc1-n1c(-c2csc3ccccc23)n[nH]c1=S,0.627
5,O=C(C1CCN(S(=O)(=O)c2cccnc2)CC1)N1CCN(C2CCCC2)CC1,-0.318
6,CC(C)Oc1cccc(C(=O)NC(=S)Nc2cccc(C(F)(F)F)c2)c1,0.755
7,COC(=O)N/N=C/c1cc(C)n(-c2cccc3ccccc23)c1C,0.0823
8,CCCCNC(=S)N(C)/N=C/c1ccc(OCC(=O)Nc2c(C)cc(C)cc2C)c(OC)c1,0.00502
9,O=C(CN1CCOCCOCCOCCOCC1)Nc1ccccc1,0.356
10,Cn1c(=O)[nH]c(=O)c2c1nc(NCc1ccccc1)n2CCCc1ccccc1,-0.132
11,C=CCSC1=N/C(=C\c2ccsc2)C(=O)S1,-0.538
12,CCCOc1ccccc1Nc1nnc(C)c(=O)[nH]1,0.409
13,C=CCc1c(C)nc(C)nc1N/N=C/c1ccccc1,-0.683
14,CCCCC(=O)Nc1ccc(C(=O)NNC(=S)NC(=O)c2cccs2)cc1,0.439
15,CSC(=NC(C)c1ccccc1)NS(=O)(=O)c1cccs1 (configuration not stated),0.148
16,CCOC(=O)c1cc(-c2ccc(C#N)cc2)nc2c1c(C)nn2CCC#N,-0.234
17,COc1ccc(C2NC(=O)c3n[nH]c(C)c32)c(OC)c1 (configuration not stated),0.447
18,O=C(O)CCc1ccc(S(=O)(=O)N2CCOCC2)cc1,0.0366
19,COc1cc(C2C(Oc3ccccc3C)C(=O)N2Cc2ccc(F)cc2)cc(OC)c1OC (configuration not stated),-0.106

row,Structure (SMILES),z-score
1,CC1CN(C2CC(C)(C)NC(C)(C)C2)CCC1=O (configuration not stated),3.98 (active)
2,COc1cccc(Nc2cc(C)nc3ccccc23)c1,2.53
3,CCN(c1ccccc1)S(=O)(=O)c1ccc(C(=O)Oc2ccc(C(C)=O)cc2)cc1,-0.819
4,NC(=O)SCC(=O)Nc1cccc(Cl)c1,2.86
5,Cc1cc(C)cc(NS(=O)(=O)c2ccc(NC(=S)NC(=O)c3ccc(Br)o3)cc2)c1,2.18
6,CCCCCNC1=CC(=O)CC(c2ccccc2)C1 (configuration not stated),-0.123
7,CCCOC(=S)NC(=O)c1sc2ccccc2c1Cl,12 (active)
8,N#C/C(=C(/O)COC(=O)Cc1c[nH]c2ccccc12)c1nc2ccccc2[nH]1,-0.819
9,Cc1ccc(NC(=S)N/N=C/c2c(C)nn(-c3ccccc3)c2N2CCCC2)cc1,0.376
10,COC(=O)c1sccc1NC(=O)Cc1ccc(Br)cc1,-0.0914
11,CCOc1ccc(N2CC(C(=O)Nc3ccccc3OC)CC2=O)cc1 (configuration not stated),1.1
12,S=c1nc[nH]c2c1sc1nc(-c3ccccc3)c3c(c12)CCCC3,7.83 (active)
13,CNC(=O)CN1C(=O)CSc2ncccc21,0.227
14,COc1ccc(C)cc1S(=O)(=O)N(C)CC(=O)NC1CCCC1,-0.639
15,COc1cccc(CNn2cnnc2)c1OCc1ccc(F)cc1,-0.661
16,c1ccc2c(-c3nnc4n3CCCCC4)cc(-c3ccncc3)nc2c1,0.284
17,CCc1ccc(NC(=O)CCn2ccnc2C)cc1,0.306
18,N#CCCN(C(=O)CSc1nc(-c2ccccc2)cn1N)c1ccc(F)cc1,-0.2
19,CCOC(=O)c1cnn2c(C)cc(-c3ccc(F)cc3)nc12,-0.151

row,Structure (SMILES),z-score
1,Cc1cncn1CCc1nc2c3ccccc3nc(=S)n2[nH]1,-0.535
2,COCCn1c(=S)[nH]c2cc(C(=O)N3CCN(c4ccccc4OC)CC3)ccc2c1=O,-0.495
3,COC(=O)c1ccccc1NC(=S)N(Cc1ccc2c(c1)OCO2)Cc1cc2cc(OC)ccc2[nH]c1=O,-0.529
4,CC(C)NC(=S)NC(=O)c1ccc(Cl)cc1Cl,13.8 (active)
5,CCN(CC)S(=O)(=O)c1cc(C)c(C)cc1Br,0.329
6,CC(=O)Nc1ccc(NC(=S)NC(=O)c2ccc([N+](=O)[O-])cc2)cc1,-0.11
7,COc1cc(/C(C)=N/NC(=S)NC(C)C)cc(OC)c1OC,-0.0595
8,COCCN=c1scc(-c2cccs2)n1/N=C/c1ccc(O)c(O)c1O,2.93
9,Cc1[nH]n2c(=O)cc(C(C)(C)C)nc2c1-c1ccccc1,4.43 (active)
10,Cc1ccc(S(=O)(=O)NC2(C(F)(F)F)C(=O)Nc3c2c(=O)n(C)c(=O)n3C)cc1 (configuration not stated),-0.423
11,COc1ccc2nc(SCC(=O)O)nc(C)c2c1,-0.216
12,COc1ccc(S(=O)(=O)N2CCC(C(=O)NCc3ccccn3)CC2)cc1Cl,-0.477
13,CC(C)[C@H](NC(=O)c1ccccc1)C(=O)OCC(=O)N1CCCc2ccccc21,0.0154
14,NC(=O)Nc1cccc2ccccc12,4.53 (active)
15,O=C1N/C(=C\c2ccc(N3CCOCC3)c(F)c2)C(=O)N1Cc1ccccc1,-0.434
16,CCOC(=O)Nc1ccc(OC)cc1S(=O)(=O)N1CCCCC1,0.612
17,CSc1ccccc1C(=O)Nc1cccc(C(C)O)c1 (configuration not stated),0.209
18,Nc1nc(CN2CCCCCC2)nc(Nc2ccccc2)n1,0.00781
19,COCCNC(=O)c1cc2ncc(Br)cn2n1,0.00586
